ssDAF-12 act = S. stercoralis DAF-12 activation, primary screen; activation, % at 6.8 µM; HEK293 ssDAF-12/GRIP1 lit1-tk-luc reporter, luminescence; % of 3 µM dafachronic acid response; AID 652126; actives 1% (n = 370,000);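 active = activation above the mean over all tested compounds plus 3 SD, cut at about 0.9% in these data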;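 also: 0% = DMSO-only wells and 100% = 3 µM delta7-dafachronic acid wells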
NR1D1 modulator = modulators of human Rev-erb alpha DNA binding; Rev-erbα–FITC-DNA binding, fluorescence polarization, 90 min; activity, % at 10 µM; actives 0.79% (n = 370,000); AID 1259318;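 active = activity above about 14%, limit read from the data; passing the limit was not always enough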;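 also: 0% = DMSO wells with 35 nM protein and 100% = DMSO wells with 750 nM protein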
Target sequence (P20393 whole entry, looked up): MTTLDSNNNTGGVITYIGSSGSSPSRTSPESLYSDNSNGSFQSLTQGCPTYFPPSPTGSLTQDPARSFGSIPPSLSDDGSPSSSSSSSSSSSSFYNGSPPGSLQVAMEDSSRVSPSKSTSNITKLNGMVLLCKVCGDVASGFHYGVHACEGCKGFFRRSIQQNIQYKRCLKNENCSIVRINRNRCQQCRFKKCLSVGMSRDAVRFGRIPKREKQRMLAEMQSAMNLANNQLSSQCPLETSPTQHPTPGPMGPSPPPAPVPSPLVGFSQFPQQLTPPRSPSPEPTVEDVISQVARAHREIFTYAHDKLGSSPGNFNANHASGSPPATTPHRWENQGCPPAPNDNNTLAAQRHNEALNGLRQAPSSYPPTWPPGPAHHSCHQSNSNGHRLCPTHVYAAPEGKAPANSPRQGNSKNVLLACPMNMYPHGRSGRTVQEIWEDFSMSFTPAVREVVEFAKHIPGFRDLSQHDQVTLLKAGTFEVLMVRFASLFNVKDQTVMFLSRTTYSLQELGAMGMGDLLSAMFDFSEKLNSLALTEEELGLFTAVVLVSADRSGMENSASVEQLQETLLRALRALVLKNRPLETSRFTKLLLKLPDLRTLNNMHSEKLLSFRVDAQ
hcDAF-12 act = activators of H. contortus DAF-12 nuclear receptor | HEK293 hcDAF-12 lit1-tk-luc reporter, luminescence; 0% DMSO, 100% Δ7-dafachronic acid | actives 1.4% (n = 370,000) | activation, % at 6.8 µM;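 active = activation above the mean of all tested compounds plus 3 SD, cut at about 5.5% in these data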;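 also: 100% = response to 3 µM Δ7-dafachronic acid high control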
hgDAF-12 ag = activates the H. glycines DAF-12 receptor ligand-binding domain | HEK293 GAL4-hgDAF12 UAS-luciferase reporter, agonist luminescence; normalized to butyrate control | activation, % at 6.8 µM | actives 1.8% (n = 370,000) | AID 687014;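 active = activation above a cutoff set at the mean of all screened compounds plus 3 SD, cut at about 10% in these data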;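 also: 0% = DMSO wells and 100% = sodium butyrate wells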
DAX1 inh-1 = inhibitors of DAX1 repression of SF-1 activated StAR promoter; AID 652010; inhibition, % at 6.8 µM; actives 1.1% (n = 370,000); HEK293T StAR-luciferase reporter, SF-1/DAX-1 repression relief;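 active = inhibition above the mean over all tested compounds plus 3 SD, cut at about 3.6% in these data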;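 also: 0% = DAX-1 cells with DMSO and 100% = cells lacking DAX-1 with DMSO; higher inhibition means more luminescence from relief of DAX-1 repression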
DAX1 inh-2 = inhibitors of human orphan nuclear receptor DAX1 (NR0B1). P51843. HEK293 Gal4-DAX1 luciferase reporter, luminescence. inhibition, % at 6.75 µM. actives 0.99% (n = 340,000). AID 504766;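 active = inhibition above the mean over all tested compounds plus 3 SD, cut at about 4.2% in these data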;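 also: 0% = DAX1-transfected cells with DMSO and 100% = empty-vector control cells with DMSO; inhibition shows as a rise in luminescence from relieved DAX1 repression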
* = called active by the depositor. Shown are actives, neighbours in structure and some others; about 4.8% of the full set was active somewhere.

For CC(C)(C)NC(=O)C(c1ccnc2ccccc12)n1c(=O)c(-c2ccco2)nc2ccccc21 (stereo not given) the results were ssDAF-12 act 0.1, NR1D1 modulator 7.6, hcDAF-12 act 3.4, hgDAF-12 ag -1.0 and DAX1 inh-1 4.0*.
Screening CCCCCn1nnnc1C1(C)Cn2nccc2C(=O)N1Cc1ccco1 (stereo not given) returned ssDAF-12 act -0.8, NR1D1 modulator -4.1, hcDAF-12 act -2.5, hgDAF-12 ag 1.6 and DAX1 inh-1 -0.2.
Screening O=C(Cc1ccc2cccnc2c1)c1ccc(O)cc1O returned ssDAF-12 act -0.4, NR1D1 modulator 1.4, hcDAF-12 act 2.8, hgDAF-12 ag 10.7*, DAX1 inh-1 1.9 and DAX1 inh-2 -0.4.
`Oc1ccc(Cl)cc1-c1cc(-c2ccccc2Cl)[nH]n1` gave ssDAF-12 act -0.4, NR1D1 modulator 0.2, hcDAF-12 act 6.1*, hgDAF-12 ag 9.7, DAX1 inh-1 0.5 and DAX1 inh-2 5.6*.
For Cn1ccsc1=NC(=O)c1cccc(C#N)c1 the results were ssDAF-12 act -0.8, NR1D1 modulator -1.7, hcDAF-12 act 0.2, hgDAF-12 ag 2.5, DAX1 inh-1 0.4 and DAX1 inh-2 4.5*.
`CCCC[C@@H]1C(=O)N2N=C(c3ccccc3)c3ccccc3[C@H]2N2N=C(c3ccccc3)c3ccccc3[C@@H]12` gave ssDAF-12 act -1.0, NR1D1 modulator 5.4, hcDAF-12 act 1.8, hgDAF-12 ag -2.8 and DAX1 inh-1 -0.6.
Screening Cc1occc1C(=O)NC(C)C12CC3CC(CC(C3)C1)C2 (stereo not given) returned ssDAF-12 act -1.1, NR1D1 modulator -4.3, hcDAF-12 act -2.3, hgDAF-12 ag 0.5, DAX1 inh-1 -0.7 and DAX1 inh-2 1.5.
`CCOC(=O)C1CCN(C(=O)/C=C/c2ccccc2)CC1` gave ssDAF-12 act -1.1, NR1D1 modulator -0.1, hcDAF-12 act 1.1, hgDAF-12 ag 11.9*, DAX1 inh-1 0.5 and DAX1 inh-2 -1.4.
`Cc1csc(NC(=O)c2ccco2)n1` gave ssDAF-12 act 1.0*, NR1D1 modulator -2.6, hcDAF-12 act 1.1, hgDAF-12 ag 5.3, DAX1 inh-1 0.8 and DAX1 inh-2 1.3.
For CC(C)CC(=O)c1c(O)cc(O)c2c1OC1=C(C(=O)C(C)(C)C(=O)C1(C)C)C2CC(C)C (stereo not given) the results were ssDAF-12 act -0.3, NR1D1 modulator -3.7, hcDAF-12 act -1.1, hgDAF-12 ag -1.2 and DAX1 inh-1 -1.0.
CC(C)(C)NCC(O)CON=C1c2ccccc2-c2ccccc21 (stereo not given) was read as ssDAF-12 act -1.8, NR1D1 modulator -0.1, hcDAF-12 act -1.1, hgDAF-12 ag -3.2, DAX1 inh-1 0.6 and DAX1 inh-2 5.4*.
`Cc1ccc(S(=O)(=O)Nc2cccc(-c3ccc(N4CCCCCC4)nn3)c2)c(C)c1` gave ssDAF-12 act -0.6, NR1D1 modulator 3.3, hcDAF-12 act 1.5, hgDAF-12 ag 10.0, DAX1 inh-1 4.1* and DAX1 inh-2 0.8.
For COc1ccccc1NC(=O)Nc1cccc(C(=O)O)c1 the results were ssDAF-12 act -1.1, NR1D1 modulator -4.7, hcDAF-12 act -0.3, hgDAF-12 ag 2.2, DAX1 inh-1 0.2 and DAX1 inh-2 -0.6.
`COC(=O)C1=C(C)N(C)C(=NCc2ccc3c(c2)OCO3)NC1c1ccc(Cl)cc1` (stereo not given) gave ssDAF-12 act -1.1, NR1D1 modulator -1.9, hcDAF-12 act -1.5, hgDAF-12 ag -1.5 and DAX1 inh-1 0.4.
CCCC/C=C1/[C@@H](CC)N(Cc2ccc(OC)cc2OC)C2=N[C@@H](c3ccccc3)CC(=O)N21 was read as ssDAF-12 act -1.4, NR1D1 modulator -0.1, hcDAF-12 act -1.8 and hgDAF-12 ag 3.7.
Cc1cc(C)cc(NC(=O)[C@H](Cc2c[nH]c3ccccc23)NC(=O)[C@@H]2Cc3ccccc3CN2)c1 was read as ssDAF-12 act -1.0, NR1D1 modulator -2.9, hcDAF-12 act 6.2*, hgDAF-12 ag -1.7, DAX1 inh-1 -0.7 and DAX1 inh-2 -0.6.
`O=c1[nH]nc(Cc2ccc3ccccc3n2)c2ccccc12` gave ssDAF-12 act 1.0*, NR1D1 modulator 0.5, hcDAF-12 act 6.5*, hgDAF-12 ag 3.7, DAX1 inh-1 1.5 and DAX1 inh-2 0.9.

High-throughput results: PubChem BioAssay, several laboratories
